# The full list was thinned out, with hits kept by preference.
# CD40 NFkB inh: CD40 pathway inhibition in BL2 cells. actives 0.94% (n = 83,000). BL2 NF-kB luciferase reporter, CD40L-induced, 4 h. inhibition, % at 10 µM. AID 1053188;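 active means mean inhibition of at least 50% with a set share of replicates also reaching that level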;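 further: 0% = neutral control wells and 100% = IKK inhibitor VII at 50 µM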
# * = called active by the depositor; ! = a repeat was not active; [ ] = remark or other dose.
SMILES,CD40 NFkB inh
Cn1cc(/C=N/Nc2ccccc2)c2ccccc21,-3.1
N#C[C@@H]1[C@@H](c2ccc(C#Cc3ccccc3F)cc2)[C@@H](CO)N1C(=O)C1CCCC1,-20.7
O=C(Nc1ccc2c(c1)OCO2)N1C[C@@H]2N[C@H](C1)C2c1ccc(-c2ccccc2)cc1 (stereo partly drawn),-3.4[25 µM]
C[C@H](CO)N1C[C@H](C)[C@H](CN(C)C(=O)Nc2ccccc2)Oc2ccc(NS(C)(=O)=O)cc2CC1=O,3.0[25 µM]
COc1ccc(CN(CCC(c2ccccc2)c2ccc(OC(C)C)cc2)C(=O)CCl)cc1OC (stereo not drawn),44.5*
Cn1cccc1C(=O)OCC(=O)Nc1ccc2c(c1)OCCO2,55.2*
Cc1ccccc1-c1ccc(C2[C@@H]3CN(C(=O)Nc4ccc(F)cc4)C[C@H]2N3)cc1 (stereo partly drawn),36.9[25 µM]
CCCNC(=O)N1CC2(CCN(C(=O)C3CCOCC3)CC2)c2c([nH]c3cc(OC)ccc23)[C@@H]1CO,-4.6[25 µM]
O=C(c1cccc(F)c1)N1CC[C@H]2[C@H](CO)Nc3ccc(C#Cc4cccc(F)c4)cc3[C@H]21,9.7
Cn1cnc([N+](=O)[O-])c1Cl,11.6
O=C(Nc1cccc(Cl)c1)N1[C@@H]2CNC[C@H]1C2c1ccc(/C=C/c2ccccc2)cc1 (stereo partly drawn),6.6[25 µM]
C[C@H](O)C#Cc1ccc([C@@H]2[C@H]3CN(S(=O)(=O)Cc4ccccc4)CCCCN3[C@H]2CO)cc1,7.7[25 µM]
C[C@H]1CN(C)C(=O)c2cc([N+](=O)[O-])ccc2O[C@H]1CN(C)C(=O)OC(C)(C)C,-2.0
CC(=O)Nc1ccc2c(c1)CC(=O)N(C)C[C@H](C)[C@@H](CN(C)C(C)=O)O2,3.3
CC=Cc1ccc2n(c1=O)C[C@H]1[C@H](CO)[C@@H](C(=O)N(C)C)N(CC3CCCC3)[C@@H]21 (mixture of isomers),-9.4
CN1C(=O)c2cc(NC(=O)C3CC3)ccc2OC[C@@H]2O[C@H](CC(=O)NCC3CCCCC3)CC[C@H]21,2.4
C[C@@H]1CN([C@H](C)CO)C(=O)c2cc(NS(=O)(=O)c3ccc(F)cc3)ccc2O[C@@H]1CN(C)C(=O)Nc1ccccc1,-4.9[25 µM]
COc1cc(OC)c(C(=O)OCC(=O)Nc2c(C)n(C)n(-c3ccccc3)c2=O)cc1OC,9.8
CCOc1ccc2c(ccc(/C=C/c3cc(C)c4cccnc4c3O)[n+]2C)c1,78.6*
Cc1cc(C(=O)COC(=O)c2ccc(Cl)c(S(N)(=O)=O)c2)c(C)n1CC1CCCO1 (stereo not drawn),18.2
O=C(Nc1ccc2c(c1)[C@H]1C[C@H](CC(=O)N3CCc4ccccc4C3)O[C@@H](CO)[C@H]1O2)C1CCOCC1,-8.8[25 µM]
CC(=NNc1nc2ccccc2s1)c1ncccn1,-13.0
Cc1ccc(CN2CC(=O)N3[C@H](CO)[C@@H](c4ccc(-c5ccccc5F)cc4)[C@@H]3C2)cc1,-5.2[25 µM]
COc1ccc(NC(=O)N(C)C[C@@H]2OCc3cn(nn3)CCCC(=O)N([C@@H](C)CO)C[C@@H]2C)c(OC)c1,-5.0[25 µM]
COc1ccc(C=C(C(=O)c2ccccc2)C(=O)c2ccccc2)cc1,-98.6
SMILES,CD40 NFkB inh
COc1cc2c(cc1OC)CN(C(=O)c1ccc(-c3ccccc3)cc1)CC2,17.5
COc1cccc(S(=O)(=O)Nc2ccc3c(c2)C(=O)N(C)[C@H]2CC[C@H](CC(=O)NCC4CCCCC4)O[C@H]2CO3)c1,27.7[25 µM]
Cc1ccc(-c2ccc([C@H]3[C@H]4CN(C(=O)NC(C)C)CC(=O)N4[C@H]3CO)cc2)cc1,5.3[25 µM]
O=C1CCN(Cc2ccc(Cl)cc2Cl)C(=O)N1,5.9
COc1ccc(-c2onc(C)c2-c2ccc(C(=O)OC(C)C)o2)c(O)c1,33.5*
C[C@@H]1C[C@H]2[C@@H]3CCC4=CC(=O)C=C[C@]4(C)[C@@]3(F)[C@@H](O)C[C@]2(C)[C@@]1(O)C(=O)COP(=O)(O)O,51.5*
C[C@H](NC(=O)C[C@@H]1C[C@H]2c3cc(N(C)C)ccc3O[C@H]2[C@@H](CO)O1)c1ccccc1,3.7[25 µM]
CC(C)C1C(=O)N(S(C)(=O)=O)[C@@H]2CCN(C(=O)/C=C/CN3CCCCC3)[C@@H]12 (stereo partly drawn),-4.8[25 µM]
CC(C)NC(=O)N(C)C[C@H]1OCCCC[C@H](C)Oc2ccc(NC(=O)NC3CCCCC3)cc2C(=O)N([C@@H](C)CO)C[C@H]1C,1.4
C[C@@H]1CN([C@@H](C)CO)C(=O)c2c(c3ccccc3n2C)-c2ccccc2CO[C@@H]1CN(C)Cc1ccccc1C(F)(F)F,61.8*[25 µM]
Cc1nc2nc(C)n(CCN3CCOCC3)c(=O)c2c(-c2cccc([N+](=O)[O-])c2)c1C(=O)CCCCCCCCCCN1CCC(c2ccccc2)(c2ccccc2)CC1,115.2*
Cc1noc(C)c1NC(=O)Nc1ccc2c(c1)C(=O)N([C@H](C)CO)C[C@@H](C)[C@H](CN(C)Cc1ccc3c(c1)OCO3)OCCCC[C@H](C)O2,6.2[25 µM]
C[C@H]1CN([C@@H](C)CO)C(=O)c2ccccc2-c2ccccc2CO[C@@H]1CN(C)Cc1ccc(C(F)(F)F)cc1,3.6
O=C(NC1CCCC1)[C@@H]1[C@@H](CO)[C@@H]2Cn3c(cccc3=O)[C@H]1N2CC1CCCC1,5.7[25 µM]
O=C(C[C@H]1CC[C@@H]2[C@H](COC[C@@H](O)CN2CC2CCCC2)O1)NCc1ccc(Cl)cc1,4.4
CC(=O)N(CCC(Cc1ccccc1)c1ccc2c(c1)OCO2)Cc1ccccc1F (stereo not drawn),11.6
CCCC#Cc1ccc([C@H]2[C@@H](CO)N3C(=O)CN(C(=O)Nc4cccc(F)c4)C[C@H]23)cc1,5.3[25 µM]
C[C@@H](O)C#Cc1ccc([C@@H]2[C@@H](CO)N3CCCCN(C(=O)c4ccc5c(c4)OCO5)C[C@@H]23)cc1,-5.1[25 µM]
COc1ccc(NC(=O)Nc2ccc3c(c2)C(=O)N([C@@H](C)CO)C[C@H](C)[C@@H](CN(C)S(=O)(=O)c2ccc(OC)cc2)O3)cc1,-6.0
CCCCCCCC/C=C/CCCCCCCC(=O)NC(CO)Cc1ccc(O)cc1 (stereo not drawn),7.5[25 µM]
N#C[C@H]1[C@H](c2ccc(C#Cc3ccccc3F)cc2)[C@@H](CO)N1C(=O)c1cccnc1,70.5*[25 µM]
O=C(C1CCCC1)N1CC(=O)N2[C@H](CO)[C@H](c3ccc(C#CCc4ccccc4)cc3)[C@H]2C1,66.0*
CCN1[C@@H]2c3ccc(-c4cccc(F)c4)c(=O)n3C[C@@H]2[C@@H](CO)[C@@H]1C(=O)N1CCCCC1,8.2[25 µM]
O=C1C[C@H](c2ccccc2)C(=O)N[C@@H](c2ccccc2)C/C=C\C[C@@H](c2ccccc2)N1,59.9*[25 µM]
C[C@@H]1CN([C@@H](C)CO)C(=O)c2cc(NS(=O)(=O)c3cccs3)ccc2O[C@@H]1CN(C)Cc1ccc(C(=O)O)cc1,1.8[25 µM]
SMILES,CD40 NFkB inh
N#C/C(=C\c1ccc(O)c(O)c1)C(=O)NCCCc1ccccc1,1.3
C[C@@H]1CN([C@@H](C)CO)C(=O)CCCn2cc(nn2)CO[C@H]1CN(C)Cc1ccc(O)cc1,3.5
CC(C)NC(=O)N1CC(=O)N2[C@H](CO)[C@@H](c3ccc(/C=C/c4ccccc4)cc3)[C@H]2C1,52.9*[25 µM]
O=C(Nc1ccccc1)N1CC(=O)N2[C@@H](CO)[C@@H](c3ccc(C#CC4CCCCC4)cc3)[C@@H]2C1,26.2[25 µM]
O=C(Nc1ccccc1)c1cn2ccccc2n1,68.9*
O=C(CCN1CCCCC1)NCC[C@H]1CC[C@H](NS(=O)(=O)c2cccc(Cl)c2)[C@@H](CO)O1,-5.0[25 µM]
Cc1onc(-c2ccccc2Cl)c1-c1nc(-c2ccccn2)no1,5.6
C[C@H]1CN([C@@H](C)CO)C(=O)Cc2cc(NS(=O)(=O)c3cccs3)ccc2O[C@@H]1CN(C)Cc1ccc(Cl)c(Cl)c1,56.9*
CO/N=C(\Cn1ncc(N2CCOCC2)c(Br)c1=O)c1ccc(Cl)cc1,25.2
CNC[C@@H]1OCc2cnnn2CCCC(=O)N([C@H](C)CO)C[C@@H]1C,-4.7[25 µM]
FC(F)(F)c1cnc(-c2cnc3c(-c4ccc(Cl)cc4)cnn3c2)c(Cl)c1,0.3
CNC[C@H]1Oc2ccc(N)cc2CC(=O)N(C)C[C@H]1C,17.4
C[C@H]1CCCCO[C@H](CN(C)S(=O)(=O)c2ccc(F)cc2)[C@@H](C)CN([C@@H](C)CO)C(=O)c2cc(NC(=O)Nc3ccc(F)cc3)ccc2O1,3.0
O=C(C[C@@H]1CC[C@H]2[C@@H](COC[C@@H](O)CN2CC2CCOCC2)O1)NCC1CCCCC1,-5.1[25 µM]
CC1CCN(Cc2nc(Cl)c3c4c(sc3n2)CCC4)CC1,-4.8
COc1ccccc1N1CCN(c2ccc(-c3ccccc3)nn2)CC1,53.1*
COc1ccccc1-c1ccc([C@@H]2[C@@H](CO)N(C(=O)C3CCC3)[C@H]2C#N)cc1,4.0

# Screening data as filed in PubChem BioAssay.
